Source: PubChem BioAssay (National Center for Advancing Translational Sciences (NCATS))
Sampled rows, rich in hits. Any-hit rate of the full collection: about 13%.
CHX counter – affects cycloheximide protein synthesis inhibition readout, counter-screen; cell reporter, cycloheximide protein synthesis inhibition counterscreen; max response, %; hit rate 12% among 300,000; AID 2314; in the data active = max response mostly above about 13%, no sharp cut-off; inactive = mostly below about 14%; also: read at 38.3 µM for the half of the compounds with a filed dose; 0% is about no effect
FMDV antiviral – blocks foot and mouth disease virus | FMDV antiviral cell-based qHTS | Potency, µM (doses to about 57.9 µM), inactives show at the top dose activity change, negative = inhibition, hits mostly inhibitors | hit rate 1.2% among 410,000 | AID 1159524; calls by dose curve; tested in HEK293T cells; also: read-out not given here; potency is read from the fitted curve at half-maximal effect; % is scaled to controls: 0 for no effect and ±100 for the full control effect; nearly all actives have a fitted effect of over 45% in size
MARV entry inh – Marburg virus entry inhibition. hit rate 1.8% among 300,000. AID 540276. Marburg virus pseudotyped entry inhibition, cell reporter. Potency, µM (highest dose often 37.8 µM), for inactives: top-dose activity change, negative = inhibition, hits mostly inhibitors; calls by dose curve; tested in HEK293 cells; also: potency is read from the fitted curve at half-maximal effect; % is scaled to controls: 0 for no effect and ±100 for the full control effect
Shiga toxin inh – Shiga toxin inhibition. Vero cells, Shiga toxin protein synthesis inhibition reporter. inhibition, % at 38.7 µM. hit rate 9.2% among 290,000. AID 2315; in the data active = inhibition mostly above about 28%, no sharp cut-off; inactive = mostly below about 43%; also: 0% is about no effect
HCV inhibitor – inhibitors of hepatitis C virus infection; hit rate 3.4% among 340,000; Potency, µM (titrated, usually from 41.8 µM), without a hit: at the highest dose activity change, negative = inhibition, actives largely listed as inhibitors; AID 651820; Huh7.5.1 HCVcc-Cre infection, luciferase reporter, 44 h; active = well fitted inhibition curve with a large enough effect; inconclusive = small, poorly fitted or top-dose-only effect, or another doubt; inactive = no such curve, though single readings can be large or run the other way; also: potency is read from the fitted curve at half-maximal effect; % is scaled to controls: 0 for no effect and ±100 for the full control effect
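Seed cells (1,000/well) for 4 h; treat with compound and infect with HCVcc-Cre, moi about 0.5. Incubate 44 h, then detect luciferase activity.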
Lassa entry inh – blocks Lassa virus binding to or entry into cells. Lassa virus pseudotype entry inhibition, cell reporter. Potency, µM (top dose mostly 37.9 µM), inactives show top-dose activity change, negative = inhibition, actives largely listed as inhibitors. hit rate 1.2% among 300,000. AID 540256; calls by dose curve; tested in HEK293 cells; also: potency is read from the fitted curve at half-maximal effect; % is scaled to controls: 0 for no effect and ±100 for the full control effect; nearly all actives have a fitted effect of over 50% in size
An asterisk follows results filed as active; ? = inconclusive; nt = no result given; [ ] = dose if it differs, or a comment.

SMILES	CHX counter	FMDV antiviral	MARV entry inh	Shiga toxin inh	HCV inhibitor	Lassa entry inh
CSc1nsc(SCC(=O)Nc2ccccc2C(=O)O)n1	19*	39%	18µM*	44*	13%	1%
CCOc1cnc(-c2ccc(Cl)cc2)o1	39*	40%	?	86*	4%	18%
O=C(/C=C/c1ccccc1)c1cc(Br)ccc(=O)c1O	-2	?	20µM*	23	?	?
CC(C)[C@H](NC(=O)c1ccc([N+](=O)[O-])cc1Cl)C(=O)N1CCN(C/C=C/c2ccccc2)CC1	nt	?	?	nt	14µM*	?
O=C(CCn1nc(-c2ccc(Cl)cc2)c2ccccc2c1=O)Nc1ccc(OC(F)(F)F)cc1	nt	-17%	-2%[46.1 µM]	nt	nt	2%[46.1 µM]
O=C(N/N=C/c1cc(Br)ccc1OC(=O)c1ccc(Br)cc1)c1ccncc1	-2	0%	1µM*	57	3.2µM*	5.6µM*
COc1ccccc1N1CCN(C(=O)c2cccc(S(=O)(=O)N3c4ccccc4CC3C)c2)CC1 (stereo not given)	nt	-26%	?	nt	10µM*	?
O=C(COC(=O)c1cccnc1Cl)c1cccc(Cl)c1	34*	39%	2%	39*	1%	12%
C=CCN(CC=C)CCCOc1ccccc1C(=O)OC	3	-3%	12%[46.1 µM]	1	-2%	-30%[46.1 µM]
CS(=O)(=O)NCCNc1ncc(C(F)(F)F)cc1Cl	8	0%	-8%[46.1 µM]	14	-13%	0%
Cc1ccc(S(=O)(=O)Nc2cccc(C(=O)Nc3cc(C)ccn3)c2)cc1	-2	nt	nt	-4	8%	nt
O=C(COC(=O)CNC(=O)C1CCCCC1)Nc1ccc(F)c([N+](=O)[O-])c1	nt	-16%	0%	nt	18%	-3%
COC(=O)[C@]12CCCCC=C1N(CCc1ccc(OC)c(OC)c1)C(=O)[C@H](CC(=O)N1CCCC1)C2	nt	-10%	nt	nt	nt	nt
COC(=O)c1ccc2nc(NC(=O)COC(=O)CSc3nc(C)cc(C)n3)sc2c1	31*	15%	0%	65*	-13%	11%
Cc1csc2ncnc(N3CCN(C(=O)Nc4ccc(OC(F)(F)F)cc4)CC3)c12	1	18µM*	nt	24	7.9µM*	nt
Cc1ccc(O)c(-c2cc(C(=O)Nc3ccc(S(=O)(=O)N4CC(C)OC(C)C4)cc3)[nH]n2)c1 (stereo not given)	5	?	?	-9	11µM*	?
O=C(NCCCN1CCOCC1)c1ccc(Br)cc1	9	20%	?	30	2%	9%
Cc1ccc(C(C)(C)NC(=O)C2CCC(=O)N(CCCN3CCOCC3)C2)cc1 (stereo not given)	-3	-8%	nt	-4	14%	nt
Cc1ccc(S(=O)(=O)c2nc(-c3ccccc3)oc2NCc2cccnc2)cc1	1	23%	-17%	-6	11µM*	-28%
COc1cccc(-c2csc(NC(=O)C3CC3)n2)c1	18	34%	nt	40	-20%	nt
CCOc1ccc(CN2CCNC(=O)C2CC(=O)NCCc2ccccn2)cc1 (stereo not given)	2	-1%	6%[46.1 µM]	1	6%	18%[46.1 µM]
O=C(NNS(=O)(=O)c1ccc(F)cc1)c1ccc2c(c1)OCO2	-1	45%	nt	10	13%	nt
O=C(Nc1ccc(N2CCCC2)cc1)c1ccccc1F	43*	21%	?	43*	?	-26%
CCOC(=O)C(=Cc1ccc(OCc2ccc([N+](=O)[O-])cc2)c(OC)c1)C(=O)OCC	43*	?	?	27	?	?
COc1cccc(Nc2nc(-c3ccc(O)cc3)cs2)c1	35*	-21%	22%	78	?	6%
SMILES	CHX counter	FMDV antiviral	MARV entry inh	Shiga toxin inh	HCV inhibitor	Lassa entry inh
Cc1ccc(CSc2nc3ccccc3cc2C=O)cc1	-1	?	?	22	?	?
COc1cc(C(=O)Nc2nccs2)c(Br)c(OC)c1OC	0	-14%	?	-8	?	-16%
O=C(COc1ccccc1)Nc1ccc2c(c1)Cc1cc(NC(=O)COc3ccccc3)ccc1-2	-4	-8%	-1%	20	?	4%
O=C(Nc1sccc1C(=O)NCc1ccco1)c1cccnc1	1	-23%	-7%	8	?	-6%
N/C(=N\OC(=O)c1ccc(Cl)cc1)c1nonc1N	44*	64%	-1%	78*	3%	20%
CC(OC(=O)c1n[nH]c2ccccc12)C(=O)NC1CCCCC1C (stereo not given)	nt	-24%	nt	nt	?	nt
CCN(CC)CCCN(C(=O)c1ccc(F)cc1)c1nc(-c2ccc(OC)cc2)cs1	-6	-11%	?	-2	?	?
O=Cc1c(Sc2ccccn2)nc2ccccn2c1=O	-6	?	1%	9	35µM*	-18%
CCc1nc2c(OCc3c(C)noc3C)cccn2c1N(C=O)Cc1ccccc1	nt	7%	nt	nt	nt	nt
CC(=O)c1ccc(NC(=O)CSc2nc(=O)cc(N)n2-c2ccccc2)cc1	33*	29%	?	91*	10%	12%[46.1 µM]
COc1ccc2nc(C)cc(SCC(=O)N/N=C/c3ccc(O)cc3O)c2c1	-2	?	?	13	13µM*	?
NC(=O)N/N=C/c1ccc(-c2ccc([N+](=O)[O-])cc2)o1	25*	38%	0%	25	10%	nt
CCOc1ccc(CN2CCNC(=O)C2CC(=O)O)cc1 (stereo not given)	-3	0%	4%[46.1 µM]	-8	15%	?
COc1cccc(NC(=O)c2ccc[n+](C)c2)c1	-2	-4%	nt	2	8%	nt
COCCOc1nc2c(c(=O)n(C)c(=O)n2C)n1Cc1cccc(OC)c1	9	?	?	-6	11µM*	-17%
Cc1ccc(-c2nnc(N3CCN(C(=O)COc4cccc(C)c4)CC3)c3ccccc23)cc1	1	25µM*	?	17	?	?
CCOC(=O)N/N=C/c1cc(C)n(-c2cccc3ccccc23)c1C	-3	-25%	?	13	-12%	?
O=C(Nc1nc2ccccc2[nH]1)C1CCCO1 (stereo not given)	23*	nt	6%	41	-1%	9%
